# ALOX12 inh: ALOX12 (human) lipoxygenase inhibition. P18054. purified 12hLO, xylenol orange hydroperoxide absorbance. Potency, µM (top dose mostly 108 µM), for the others: at the highest dose activity change, negative = inhibition, actives largely listed as inhibitors. 580,000 tested, 1.1% active. AID 1671190; note: potency is the fitted concentration of half-maximal effect; % is set by controls: 0 for no effect and ±100 for the full control effect
#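 Hydroperoxide product was detected by ferrous iron/xylenol orange as the 573 to 405 nm absorbance ratio. Arachidonic acid at 40 uM (final) was turned over for 30 min at room temperature by 150 nM human 12hLO, pH 7.0 Hepes buffer, after 15 min compound preincubation.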
# GCN5L2 inh: inhibitors of human GCN5L2 histone acetyltransferase; Q92830; GCN5L2 HAT assay, ThioGlo1 CoA-SH fluorescence; Potency, µM (series often up to 58.9 µM), inactives show at the highest dose activity change, negative = inhibition, hits mostly inhibitors; 390,000 tested, 0.21% active; AID 504327; note: potency is the fitted concentration of half-maximal effect; % is set by controls: 0 for no effect and ±100 for the full control effect
#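 qHTS, 1536-well. 20nM enzyme, pH 7.5 HEPES/EDTA/Tween-20 buffer; 15 min compound preinc., RT. Start: 75uM H3(1-25), 70uM AcCoA, 50uM ThioGlo1. Read Ex340/Em540 at t=0 (autofluorescence flag) and t=20 min.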
# VDR inhibitor: blocks the human vitamin D receptor. P11473. VDR-SRC2-3 peptide fluorescence polarization, 2 h. Potency, µM, inactives show max response, negative = inhibition, most hits filed as inhibitors. 400,000 tested, 0.93% active. AID 504847; note: potency is the fitted concentration of half-maximal effect; % is set by controls: 0 for no effect and ±100 for the full control effect
# Target sequence (P11473 whole entry, looked up): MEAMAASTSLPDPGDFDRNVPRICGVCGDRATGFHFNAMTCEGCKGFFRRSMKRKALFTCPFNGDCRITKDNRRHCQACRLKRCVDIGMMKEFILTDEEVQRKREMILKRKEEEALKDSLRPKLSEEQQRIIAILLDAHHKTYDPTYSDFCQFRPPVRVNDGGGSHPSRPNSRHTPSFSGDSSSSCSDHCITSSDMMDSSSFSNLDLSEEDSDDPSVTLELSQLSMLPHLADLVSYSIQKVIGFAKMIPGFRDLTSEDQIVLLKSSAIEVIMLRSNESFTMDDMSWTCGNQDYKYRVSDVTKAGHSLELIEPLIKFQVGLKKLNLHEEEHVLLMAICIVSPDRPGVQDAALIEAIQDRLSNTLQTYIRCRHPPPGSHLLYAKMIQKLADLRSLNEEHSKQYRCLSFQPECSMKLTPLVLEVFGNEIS
#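 Fluorescence polarization assay measuring small-molecule disruption of VDR binding to the coregulator peptide SRC2-3. Compounds were pin-transferred (23 nl) into the reagent mix and incubated 2 h at room temperature before reading.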
# PLK1 PBD block: blocks phosphopeptide binding to human PLK1 polo-box domain; P53350; Plk1 PBD binding of FITC phosphopeptide, fluorescence polarization; Potency, µM, for the others: max response, negative = inhibition, usual class: inhibitors; 360,000 tested, 2.8% active; AID 720504; note: potency is the fitted concentration of half-maximal effect; series mostly up to about 57 µM; % is set by controls: 0 for no effect and ±100 for the full control effect; nearly all actives have a fitted effect of over 65% in size
# USP1 UbRho: USP1-UAF1 deubiquitinase inhibition validated. 50 tested, 50% active. Ub-Rhodamine cleavage, fluorescence kinetic read. Potency, µM (titrated, usually from 56.8 µM), without a hit: top-dose activity change, negative = inhibition, most hits filed as inhibitors. AID 540327. shares compounds with VDR inhibitor
# VDR confirm: confirmation of human vitamin D receptor inhibitors. shares compounds with VDR inhibitor. VDR-coactivator inhibition assay, qHTS confirmation. Potency, µM, hits mostly inhibitors. 840 tested, 89% active; note: potency is the fitted concentration of half-maximal effect
# VDR FP: blocks human VDR-coactivator binding in fluorescein assay. VDR-coactivator binding, fluorescein fluorescence polarization. Potency, µM (doses to about 57.1 µM), for the others: at the highest dose activity change, negative = inhibition, usual class: inhibitors. shares compounds with VDR inhibitor. 840 tested, 48% active. AID 602200; note: potency is the fitted concentration of half-maximal effect
# VDR bla: inhibits human VDR in beta-lactamase reporter cells; 840 tested, 23% active; shares compounds with VDR inhibitor; VDR beta-lactamase reporter cells, FRET ratio; cells co-treated with VDR agonist LG190178; Potency, µM (series often up to 46.1 µM), for inactives: top-dose activity change, negative = inhibition, hits mostly inhibitors; note: potency is the fitted concentration of half-maximal effect; % is set by controls: 0 for no effect and ±100 for the full control effect
# VDR cytotox: cytotoxic in counter-screen for VDR inhibitors; shares compounds with VDR inhibitor; cytotoxicity counter-screen, cell viability, qHTS; Potency, µM (doses to about 48.3 µM), for inactives: top-dose activity change, negative = cytotoxicity, usual class: cytotoxic; 840 tested, 18% active;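 note: potency is the fitted concentration of half-maximal effect; plate controls were DMSO for no effect and high-concentration cycloheximide for full effect; nearly all actives have a fitted effect of over 75% in size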
# * = called active by the depositor; ? = inconclusive; · = no result shown; [ ] = dose if it differs, or a comment. This is a sample that favours compounds with a hit; in the whole collection about 3% have one here. Calls come from the whole dose curve; as a rule, active = well fitted curve in the direction sought with a large enough effect; inconclusive = small, poorly fitted or top-dose-only effect, or another doubt; inactive = no such curve, though single readings can be large; an effect the other way counts as inactive or inconclusive.
SMILES,ALOX12 inh,GCN5L2 inh,VDR inhibitor,PLK1 PBD block,VDR confirm,VDR FP,VDR bla,VDR cytotox,others
O=C(/C=C/c1cccnc1)/C=C/c1cccnc1,2.7%,-10.3%,12.6µM*,-19.0%,2.67*,-14.1%,5.8µM*,14.6µM*,
Cn1cccc1Cc1nnc(SCC(=O)NCC2CCCO2)n1CCc1ccccc1 (stereo not given),?,-0.6%,-1.1%,-1.9%,·,·,·,·,
Fc1ccccc1COc1ccc(Cl)cc1CNn1cnnc1,29.0%,·,·,·,·,·,·,·,
COCCNC(=S)N1CCN(c2nc(-c3ccc(F)cc3)cs2)CC1,-1.5%,-14.0%,-24.9%,-12.8%,·,·,·,·,
Cc1ccc(C(=O)N2C(=S)C(c3ccc(F)cc3)=NC23CCN(C)CC3)cc1,?,-1.4%,?,23.8µM*,17.8*,22.4µM*,25.9µM*,?,
CC(NC(=O)c1cccs1)c1ccc2c(c1)NC(=O)CO2 (stereo not given),1.4%,·,·,·,·,·,·,·,
OCCN1CCN(CC/C=C2/c3ccccc3Sc3ccc(C(F)(F)F)cc32)CC1,?,?,?,-1.7%,·,·,·,·,USP1 UbRho=?
COc1ccccc1N1CN(Cc2cccnc2)Cn2c1nc(C)c(Cc1ccccc1)c2=O,3.7%,·,·,·,·,·,·,·,
NC(=O)c1ccc(NC(=O)c2ccccc2CSc2nc3ccccc3o2)cc1,-8.8%,·,·,·,·,·,·,·,
CC(=O)c1cccc(S(=O)(=O)NCc2c(C)nn(Cc3ccccc3)c2C)c1,17.4%,·,·,·,·,·,·,·,
Cc1cccc(N2CCN(C(=O)Cn3cccc3)CC2)c1C,22.6%[57.4 µM],-12.0%,-12.9%,-13.8%,·,·,·,·,
CCc1nnc(NC(=O)C2COc3ccccc3O2)s1 (stereo not given),?,1.7%,-4.3%,-5.3%,·,·,·,·,
Cc1nnsc1C(=O)N/N=C/c1c(F)cccc1Cl,2.5%,2.2%,-16.9%,-1.0%,·,·,·,·,
O=C(CCN1CCOCC1)c1ccc(Br)cc1,?,3.5%,22.4µM*,11.9µM*,23.8*,?,?,?,
Nc1c(N2CCCC2)cc(Cl)c2nonc12,·,-11.6%,?,21.2µM*,5.01*,2.82µM*,2.7%,6.9%,
Cc1ccc(C(=O)/C=C/C(=O)O)cc1,-17.0%,23.8%,14.1µM*,?,7.52*,10µM*,20.2%,?,
c1ccc(OCc2nn3c(Cn4nnc5ccccc54)nnc3s2)cc1,?,-14.5%,?,11.9µM*,22.4*,8.91µM*,2.5%,-14.2%,
CN1C(=O)/C(=C/c2cccc([N+](=O)[O-])c2)C(=O)N1c1ccccc1,39.8µM*,2.1%,31.6µM*,2.38µM*,13.4*,?,-7.0%,-3.1%,
O=C(/C(=C/c1ccncc1)n1ccnc1)c1ccc(Cl)cc1Cl,?,-6.9%,79.4µM*,26.7µM*,12.6*,12.6µM*,-20.2%,-7.2%,
Cn1c(CCC(=O)Nc2ccc(S(C)(=O)=O)cc2)nc2cc(S(=O)(=O)N3CCOCC3)ccc21,472.9%,·,-10.0%,-12.3%,·,·,·,·,
Cc1nnc2sc(-c3ccc(CNC(=O)C(C)(C)Oc4ccc(Br)cc4)cc3)nn12,7.6%,·,·,·,·,·,·,·,
COc1ccc(CC(=O)Nc2ccc([C@@H](O)[C@H]3COCC(=O)N3CC3CCCCC3)cc2)cc1,21.4%,·,·,·,·,·,·,·,
CCC1C/C(=C\c2cccnc2)C(=O)/C(=C/c2cccnc2)C1 (stereo not given),-12.6%,0.0%,22.4µM*,-16.6%,5.32*,3.55µM*,5.8µM*,20.6µM*,
CCN(CC)S(=O)(=O)c1cccc(C(=O)Nc2cc3oc4ccccc4c3cc2OC)c1,-16.9%,2.4%,14.0%,3.6%,·,·,·,·,
O=C(c1cc2c(s1)CCCCCC2)N1CCN(S(=O)(=O)c2ccccc2)CC1,-27.6%,·,·,·,·,·,·,·,
